Rows were chosen to be rich in hits. Some 1.8% of all compounds tested hit in one or more screens of this group.
GC-A act: GC-A stimulated cGMP production enhancers – HEK293 GC-A cells, cGMP TR-FRET, EC30 ANP, primary screen; 370,000 compounds, 0.14% hits; activation, % at 10 µM; Atrial natriuretic peptide receptor 1 (Homo sapiens), P16066; 0% at EC30 ANP, 100% saturating ANP; in the data active = activation above about 40%
Target sequence (P16066 whole entry, looked up): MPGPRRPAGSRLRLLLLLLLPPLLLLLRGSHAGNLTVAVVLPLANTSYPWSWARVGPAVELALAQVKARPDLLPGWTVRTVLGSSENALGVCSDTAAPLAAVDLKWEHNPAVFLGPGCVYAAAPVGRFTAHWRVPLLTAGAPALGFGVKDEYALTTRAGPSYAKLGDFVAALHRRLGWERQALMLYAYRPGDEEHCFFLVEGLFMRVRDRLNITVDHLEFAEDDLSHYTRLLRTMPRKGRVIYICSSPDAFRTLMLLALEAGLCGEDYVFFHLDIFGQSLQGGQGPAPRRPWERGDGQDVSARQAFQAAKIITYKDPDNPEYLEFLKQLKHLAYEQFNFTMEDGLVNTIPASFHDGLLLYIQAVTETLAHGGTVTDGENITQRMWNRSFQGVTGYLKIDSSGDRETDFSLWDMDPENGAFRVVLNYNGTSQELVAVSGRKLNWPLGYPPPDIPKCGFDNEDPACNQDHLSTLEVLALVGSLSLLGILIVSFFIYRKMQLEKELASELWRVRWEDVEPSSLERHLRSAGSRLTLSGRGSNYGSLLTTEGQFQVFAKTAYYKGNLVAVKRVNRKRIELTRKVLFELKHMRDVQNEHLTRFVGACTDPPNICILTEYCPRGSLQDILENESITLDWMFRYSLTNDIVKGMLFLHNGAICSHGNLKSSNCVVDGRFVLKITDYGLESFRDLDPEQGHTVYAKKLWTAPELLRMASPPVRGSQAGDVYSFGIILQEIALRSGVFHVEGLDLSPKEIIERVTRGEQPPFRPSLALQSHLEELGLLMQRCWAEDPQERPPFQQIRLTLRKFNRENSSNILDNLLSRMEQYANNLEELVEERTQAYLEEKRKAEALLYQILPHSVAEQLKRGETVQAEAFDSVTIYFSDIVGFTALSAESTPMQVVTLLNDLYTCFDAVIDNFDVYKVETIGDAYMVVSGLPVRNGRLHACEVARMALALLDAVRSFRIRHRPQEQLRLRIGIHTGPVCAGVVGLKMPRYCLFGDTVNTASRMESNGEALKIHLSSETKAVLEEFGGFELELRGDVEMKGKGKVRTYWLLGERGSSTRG
Granule exo inh: LAMP-1 surface exposure blockers, TALL-104 cells – cell-based, flow cytometry, MLPCN library, primary screen | TALL-104 LAMP-1 surface exposure; cells stimulated with thapsigargin and PMA | inhibition, % at 10 µM | 360,000 compounds, 0.66% hits;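 active = inhibition above about 55%, limit read from the data; inconclusive = no clear call, values can overlap the other calls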
Myeloid diff 2: induction of myeloid progenitor differentiation, primary screen, cell-based, flow cytometry, MLPCN library; ER-HoxA9 myeloid progenitors, lysozyme-GFP differentiation; calls only at 10 µM; 360,000 compounds, 1% hits; AID 624256, 2012;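 active = normalized GFP-positive differentiation at or above the plate's own cutoff, the solvent-only control mean plus 3 SD; inconclusive = no clear call, values can overlap the other calls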;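 also: cells exposed to compound for four days before flow analysis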
NPR2 activator: human GC-B receptor activators, primary screen, HEK293 GC-B cells, cGMP TR-FRET, EC30 CNP | 0% at EC30 CNP, 100% saturating CNP | activation, % at 10 µM | 370,000 compounds, 0.11% hits | Atrial natriuretic peptide receptor 2 (Homo sapiens), P20594 | AID 1920062, 2024;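 active = activation at 10 µM reaching about 35% in either raw or pattern-adjusted values, limit read from the data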
An asterisk follows results filed as active; ! = not active in a repeat.

How did Cc1ccc(-c2cc(-c3ccc(F)cc3)c(C#N)c(N)n2)o1 do in these assays?
GC-A act: 10; Granule exo inh: -4; Myeloid diff 2: active; NPR2 activator: 13

Results for CCC(CO)Nc1cccc2c1S(=O)(=O)N(Cc1cn(Cc3cccc(C(F)(F)F)c3)nn1)Cc1ccccc1O2 (centres undefined) ?
GC-A act: -3; NPR2 activator: 1

How did CN1CCc2cccc3c2[C@@H]1Cc1ccc(O)c(O)c1-3 do in these assays?
Granule exo inh: 74*; Myeloid diff 2: inactive

What do the screens show for `CCCCc1ccc(-c2csc(/C(C#N)=C/c3ccc(C)o3)n2)cc1`?
GC-A act: 2; Granule exo inh: 2; Myeloid diff 2: inactive; NPR2 activator: -2

How did C=C1CCCC2OC(CC3=CC4/C(C)=C/CC(C)CC(/C=C(\C)C(O)C5CC(O)C(O)C(CCC(O)/C=C/C(C)=C/CCC6=NCCC(C3)C64C)O5)OC(=O)CC3OC(C(O)C1)C(O)C3O)CC(O)C2O (centres undefined) do in these assays?
GC-A act: 3; Granule exo inh: 1; Myeloid diff 2: inactive; NPR2 activator: 2

What do the screens show for `Cc1ccn2c(C(=O)N/N=C/c3ccc(Cl)cc3)c(C)nc2c1`?
GC-A act: 0; Granule exo inh: -3; Myeloid diff 2: inactive; NPR2 activator: -11

How did Cc1oc(-c2ccc(Cl)cc2)nc1CN1CCCC(C(=O)N2CCN(C(=O)c3ccco3)CC2)C1 (centres undefined) do in these assays?
GC-A act: 1; Granule exo inh: 0; Myeloid diff 2: active; NPR2 activator: -4

How did Cc1ccc2nc(-c3ccc(NC(=O)CSc4nnc(-c5cccc(Cl)c5)n4Cc4ccco4)cc3)sc2c1 do in these assays?
GC-A act: 1; NPR2 activator: 7

Results for COc1ccccc1C=NN=C(NN=Cc1ccccc1OC)NN=Cc1ccccc1OC ?
GC-A act: -11; Granule exo inh: 28; Myeloid diff 2: inactive; NPR2 activator: 2

Results for C/C(=N\Nc1cc(C)nc(-c2ccccc2O)n1)c1ccccc1 ?
GC-A act: -5; Granule exo inh: -1; Myeloid diff 2: inactive; NPR2 activator: -3

How did CCn1c2ccccc2c2c3ncc4cccn4c3ccc21 do in these assays?
GC-A act: -8; Granule exo inh: -3; Myeloid diff 2: active; NPR2 activator: -16

Results for CCOC(=O)C1CCCN(C(=O)c2cc3nc(-c4ccc5c(c4)OCO5)cc(C(F)(F)F)n3n2)C1 (centres undefined) ?
GC-A act: 33; Granule exo inh: 3; Myeloid diff 2: inactive; NPR2 activator: 37*

How did COc1ccc(NC(=O)CSc2ccc3c4c(cccc24)C(=O)c2ccccc2-3)cc1 do in these assays?
GC-A act: -1; Granule exo inh: 4; Myeloid diff 2: active; NPR2 activator: 2

How did COc1ccccc1NS(=O)(=O)c1cc(NC(=O)c2sccc2C)ccc1N1CCOCC1 do in these assays?
GC-A act: -12; Granule exo inh: -1; Myeloid diff 2: inactive; NPR2 activator: -4

Results for C[C@H](O)[C@@H]1CN2CCc3c([nH]c4ccccc34)[C@@H]2C[C@@H]1N(C)C(=O)OCc1ccccc1 ?
GC-A act: 2; Granule exo inh: 0; Myeloid diff 2: inactive; NPR2 activator: 0

What do the screens show for `O=[N+]([O-])c1ncccc1OCc1ccc(-c2ccccc2)cc1`?
GC-A act: -2; Granule exo inh: 86*; Myeloid diff 2: inactive; NPR2 activator: -4

What do the screens show for `COc1cc(NC(=O)c2ccc(N)nc2)cc(C(=O)Nc2cccc(C(F)(F)F)c2)c1`?
GC-A act: -4; Granule exo inh: -11; Myeloid diff 2: active!; NPR2 activator: 4

How did CCc1cc2c(nc1CC)CCCN2S(=O)(=O)c1ccc(C#N)cc1 do in these assays?
GC-A act: 0; NPR2 activator: 3

Results for O=C(NCCO)c1ccc(-c2ccc3nncn3c2)cc1 ?
GC-A act: 1; Granule exo inh: -2; Myeloid diff 2: inactive; NPR2 activator: -2

What do the screens show for `Cc1cc(O)c(C(C)C)cc1C1(c2cc(C(C)C)c(O)cc2C)OC(=O)c2ccccc21`?
GC-A act: -22; Granule exo inh: 88*; Myeloid diff 2: inactive; NPR2 activator: 1

How did Cc1[nH]n(-c2ccccc2)c(=O)c1C(=O)c1ccccc1 do in these assays?
GC-A act: 0; Granule exo inh: 4; Myeloid diff 2: inactive; NPR2 activator: 2

How did C#Cc1cccc(Nc2nc(NCCOC)nc3ccsc23)c1 do in these assays?
GC-A act: 35; Granule exo inh: 33; Myeloid diff 2: inactive; NPR2 activator: 37*

How did O=C(Nc1nc2c(Cl)c(Cl)ccc2s1)C1CC1 do in these assays?
GC-A act: 57*; Granule exo inh: -2; Myeloid diff 2: inactive; NPR2 activator: -4

How did COc1ccccc1N1CCN(CC(=O)Nc2ccccc2C(=O)NC(C)c2ccccc2)CC1 (centres undefined) do in these assays?
GC-A act: -1; Granule exo inh: 8; Myeloid diff 2: inactive; NPR2 activator: 3

What do the screens show for `CCN1/C(=C/c2ccc3cc(C)ccc3[n+]2CC)Sc2ccc3sccc3c21`?
Granule exo inh: 74*; Myeloid diff 2: active

How did Cc1cc(Br)c(NC(=O)COC(=O)CSc2nnc(-c3ccc(Cl)cc3)o2)c(Br)c1 do in these assays?
GC-A act: 60*; Granule exo inh: 1; Myeloid diff 2: inactive; NPR2 activator: -12

How did COc1ccccc1CNc1nc(NC(C)C)nc2cc(-c3ccccc3)sc12 do in these assays?
GC-A act: 3; Granule exo inh: 42; Myeloid diff 2: active; NPR2 activator: 0

What do the screens show for `O=C(Nc1ccc(C(F)(F)F)cc1)OC1CC2CC1[C@H]1CCCCN1C2` (some centres undefined)?
GC-A act: -3; NPR2 activator: -1

What do the screens show for `CCn1c(SCC(=O)Nc2ccc3c(c2)OCO3)nc2c(c1=O)SC(C)C2` (centres undefined)?
GC-A act: 2; Granule exo inh: 11; Myeloid diff 2: active; NPR2 activator: 1

What do the screens show for `Cc1cc(O)c(-c2cc(C(=O)NCc3ccc4c(c3)OCO4)[nH]n2)cc1C`?
GC-A act: 5; Granule exo inh: 1; Myeloid diff 2: active; NPR2 activator: 9

Results for COC(=O)[C@H]1C[C@@]2(N3CCCCC3)c3ccccc3N[C@H]2N1S(=O)(=O)c1ccc(C)cc1 ?
GC-A act: -5; NPR2 activator: -1

Results for COc1ccc(C=O)cc1COc1c(F)c(F)cc(F)c1F ?
GC-A act: -2; Granule exo inh: -2; Myeloid diff 2: active; NPR2 activator: 1

How did CNC(=O)OCc1nc(SSC(C)(C)C)n(C)c1COC(=O)NC do in these assays?
GC-A act: 4; Granule exo inh: 6; Myeloid diff 2: inconclusive; NPR2 activator: 5

What do the screens show for `CCOC(=O)CCCCCC(=O)Nc1ccc2c(c1)C(=O)N([C@H](C)CO)C[C@H](C)[C@@H](CN(C)S(C)(=O)=O)OCCCC[C@@H](C)O2`?
GC-A act: 4; Granule exo inh: 0; Myeloid diff 2: inactive; NPR2 activator: 0

How did NC(=O)CC(NC(=O)c1ccc(Br)cc1)c1ccc(N2CCN(c3ccccn3)CC2)c([N+](=O)[O-])c1 (centres undefined) do in these assays?
GC-A act: -9; Granule exo inh: 65*; Myeloid diff 2: inactive; NPR2 activator: -5
